Measured values as given in PubChem BioAssay (NCI).
The panel holds about 79,000 compounds, 15% with a hit somewhere; the sample as a whole holds those more often. Values without a mark were called inactive. Calls of active or inactive are those of the source. No stated cut-off is given here; in the data, active means growth inhibition above about 70%; inactive means the rest.

Legend:
[1] = NCI Yeast Anticancer Drug Screen. Data for the rad52 strain (AID 147);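 further: 0% = growth of vehicle-treated control cultures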; conditions: S. cerevisiae rad52 mutant growth inhibition, hits give high values
Summary of the method: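 Compounds are applied to a genetically defined yeast strain lacking normal DNA damage repair, and inhibition of growth is expressed relative to cultures given vehicle only.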

[2] = NCI Yeast Anticancer Drug Screen. Data for the wt1 strain (AID 149);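 further: 0% = growth of vehicle-treated wt1 cultures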; conditions: S. cerevisiae wt1 strain (SPY 50644) growth inhibition, hits give high values
Summary of the method: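 Growth inhibition read against vehicle controls after compound exposure of the wt1 yeast strain.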

[3] = NCI Yeast Anticancer Drug Screen. Data for the rad50EPP+ strain (AID 151);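 further: 0% = growth of vehicle-treated control cultures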; conditions: S. cerevisiae rad50 mutant strain, hits give high values
Summary of the method: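 Compounds were applied to the rad50EPP+ yeast strain, which bears a defined DNA repair alteration, and growth inhibition was determined relative to vehicle-treated cultures.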

[4] = NCI Yeast Anticancer Drug Screen. Data for the rad50 strain (AID 155);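 further: 0% = growth of vehicle-only cultures of the same strain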; conditions: S. cerevisiae rad50 strain growth inhibition, hits give high values
Summary of the method: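 Readout: growth inhibition relative to vehicle-treated cultures. Compound exposure was carried out in a genetically defined yeast strain deficient in DNA damage repair.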

[5] = NCI Yeast Anticancer Drug Screen. Data for the mec2-1 strain (AID 157); conditions: S. cerevisiae mec2-1 strain, hits give high values
Summary of the method: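 Strain: mec2-1 (DNA repair/cell cycle alteration). Compound exposure, then growth measured; inhibition expressed relative to vehicle.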

[6] = NCI Yeast Anticancer Drug Screen. Data for the rad14 strain (AID 159);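 further: 0% = growth of vehicle-treated control cultures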; conditions: S. cerevisiae rad14 strain growth inhibition, hits give high values
Summary of the method: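 Growth inhibition vs vehicle controls; genetically altered yeast strain (DNA damage repair defect) treated with test compounds.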

[7] = NCI Yeast Anticancer Drug Screen. Data for the sgs1 mgt1 strain (AID 161);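 further: 0% = growth of cultures given vehicle only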; conditions: S. cerevisiae sgs1 mgt1 strain, hits give high values
Summary of the method: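 Read-out: growth inhibition vs vehicle controls. Cells: mutant yeast strain deficient in DNA damage repair.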

[8] = NCI Yeast Anticancer Drug Screen. Data for the CLN2oe strain (AID 163);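 further: 0% = growth of vehicle-only control cultures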; conditions: S. cerevisiae CLN2oe strain, hits give high values
Summary of the method: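 Growth of a genetically modified yeast strain is measured after compound exposure and compared with cultures given vehicle alone.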

[9] = NCI Yeast Anticancer Drug Screen. Data for the cln2 rad14 strain (AID 165);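 further: 0% = growth equal to vehicle treated cultures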; conditions: S. cerevisiae cln2 rad14 strain, hits give high values
Summary of the method: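 Compounds are applied to the cln2 rad14 yeast strain, and growth is then compared with that of vehicle-treated cultures to give inhibition.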

[10] = NCI Yeast Anticancer Drug Screen. Data for the bub3 strain (AID 167); conditions: S. cerevisiae bub3 mutant strain, hits give high values
Summary of the method: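 Readout: yeast growth inhibition, expressed relative to vehicle-only wells. The test organism is a mutant strain from a panel with lesions in DNA repair or checkpoint genes.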

[11] = NCI Yeast Anticancer Drug Screen. Data for the wt2 strain (AID 169);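 further: 0% = growth of vehicle-treated yeast cultures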; conditions: S. cerevisiae wt2 strain growth inhibition, hits give high values
Summary of the method: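 This strain belongs to a panel of yeast strains with defined genetic alterations in DNA damage repair or cell cycle control. Compounds are applied, and growth inhibition is measured against vehicle-treated cultures.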

[12] = NCI Yeast Anticancer Drug Screen. Data for the mlh1 strain (AID 171);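 further: 0% = growth of vehicle-treated control cultures of the same strain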; conditions: S. cerevisiae mlh1 strain growth inhibition, hits give high values
Summary of the method: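 Growth of the mutant yeast strain after compound exposure, expressed as inhibition relative to vehicle-only controls.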

[13] = NCI Yeast Anticancer Drug Screen. Data for the sgs1 strain (AID 173);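 further: 0% = growth of vehicle-only control cultures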; conditions: S. cerevisiae sgs1 mutant, hits give high values
Summary of the method: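 Growth of a yeast strain bearing a defined genetic alteration is measured after compound treatment. Inhibition is expressed relative to vehicle-only controls.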

[14] = NCI Yeast Anticancer Drug Screen. Data for the mlh1 rad18 strain (AID 175); conditions: S. cerevisiae mlh1 rad18 strain growth inhibition, hits give high values
Summary of the method: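 Read-out is yeast growth inhibition, calculated against vehicle-only controls. The compound was applied to a strain engineered with DNA damage repair alterations.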

[15] = NCI Yeast Anticancer Drug Screen. Data for the rad18 strain (AID 177); conditions: S. cerevisiae rad18 mutant growth inhibition, hits give high values
Summary of the method: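 Growth of the mutant yeast strain after compound exposure, normalised to vehicle-only cultures.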

[16] = at 5.0 µM (retest, dose inferred, filed as 0.5)
[17] = at 50.0 µM (retest, dose inferred, filed as 5.0)

CCCCCCCCCCCCCCCCNC(=O)/C(=C\c1ccc(Cl)c(Cl)c1)NC(=O)c1ccccc1
growth inhibition ([1]; at 1.2 µM): 21%
growth inhibition ([1]; at 3.7 µM): 8%
growth inhibition ([1]; at 11.0 µM): 18%
growth inhibition ([1]; at 33.0 µM): 11%
growth inhibition ([1]; at 100.0 µM): 77% (active)
growth inhibition ([2]; at 1.2 µM): -41%
growth inhibition ([2]; at 3.7 µM): -2%
growth inhibition ([2]; at 11.0 µM): -4%
growth inhibition ([2]; at 33.0 µM): -6%
growth inhibition ([2]; at 100.0 µM): 9%
growth inhibition ([3]; at 1.2 µM): 2%
growth inhibition ([3]; at 3.7 µM): 6%
growth inhibition ([3]; at 11.0 µM): 6%
growth inhibition ([3]; at 33.0 µM): 34%
growth inhibition ([3]; at 100.0 µM): 74% (active)
growth inhibition ([4]; at 1.2 µM): -2%
growth inhibition ([4]; at 3.7 µM): 0%
growth inhibition [4, 16]: 14%
growth inhibition ([4]; at 11.0 µM): -2%
growth inhibition ([4]; at 33.0 µM): -4%
growth inhibition [4, 17]: 75% (active)
growth inhibition ([4]; at 50.0 µM): 93.2% (active)
growth inhibition ([4]; at 100.0 µM): 49%
growth inhibition ([5]; at 1.2 µM): 11%
growth inhibition ([5]; at 3.7 µM): -5%
growth inhibition [5, 16]: 8%
growth inhibition ([5]; at 11.0 µM): -7%
growth inhibition ([5]; at 33.0 µM): -2%
growth inhibition [5, 17]: 29%
growth inhibition ([5]; at 50.0 µM): 94.2% (active)
growth inhibition ([5]; at 100.0 µM): 33%
growth inhibition ([6]; at 1.2 µM): -1%
growth inhibition ([6]; at 3.7 µM): 0%
growth inhibition ([6]; at 11.0 µM): -4%
growth inhibition ([6]; at 33.0 µM): 4%
growth inhibition ([6]; at 100.0 µM): 43%
growth inhibition [7, 16]: -5%
growth inhibition [7, 17]: 13%
growth inhibition ([7]; at 50.0 µM): 55%
growth inhibition ([8]; at 1.2 µM): -11%
growth inhibition ([8]; at 3.7 µM): -7%
growth inhibition ([8]; at 11.0 µM): -6%
growth inhibition ([8]; at 33.0 µM): -13%
growth inhibition ([8]; at 100.0 µM): 52%
growth inhibition [9, 16]: 46%
growth inhibition [9, 17]: -10%
growth inhibition ([9]; at 50.0 µM): 59.2%
growth inhibition ([10]; at 1.2 µM): -3%
growth inhibition ([10]; at 3.7 µM): -4%
growth inhibition [10, 16]: 3%
growth inhibition ([10]; at 11.0 µM): -6%
growth inhibition ([10]; at 33.0 µM): -7%
growth inhibition [10, 17]: 43%
growth inhibition ([10]; at 50.0 µM): 88.8% (active)
growth inhibition ([10]; at 100.0 µM): 87% (active)
growth inhibition ([11]; at 1.2 µM): 0%
growth inhibition ([11]; at 3.7 µM): 1%
growth inhibition ([11]; at 11.0 µM): 0%
growth inhibition ([11]; at 33.0 µM): 5%
growth inhibition ([11]; at 100.0 µM): 69%
growth inhibition ([12]; at 1.2 µM): 0%
growth inhibition ([12]; at 3.7 µM): -1%
growth inhibition ([12]; at 11.0 µM): -3%
growth inhibition ([12]; at 33.0 µM): -5%
growth inhibition ([12]; at 100.0 µM): 47%
growth inhibition ([13]; at 1.2 µM): 2%
growth inhibition ([13]; at 3.7 µM): 5%
growth inhibition ([13]; at 11.0 µM): 5%
growth inhibition ([13]; at 33.0 µM): 14%
growth inhibition ([13]; at 100.0 µM): 49%
growth inhibition [14, 16]: 10%
growth inhibition [14, 17]: 31%
growth inhibition ([14]; at 50.0 µM): 89.2% (active)
growth inhibition ([15]; at 1.2 µM): 7%
growth inhibition ([15]; at 3.7 µM): 7%
growth inhibition ([15]; at 11.0 µM): 26%
growth inhibition ([15]; at 33.0 µM): 24%
growth inhibition ([15]; at 100.0 µM): 67%

O=Nn1c2ccccc2c2cc([N+](=O)[O-])ccc21
growth inhibition ([1]; at 1.2 µM): -6%
growth inhibition ([1]; at 3.7 µM): 11%
growth inhibition ([1]; at 11.0 µM): 51%
growth inhibition ([1]; at 33.0 µM): 88% (active)
growth inhibition ([1]; at 100.0 µM): 95% (active)
growth inhibition ([2]; at 1.2 µM): -27%
growth inhibition ([2]; at 3.7 µM): -23%
growth inhibition ([2]; at 11.0 µM): -14%
growth inhibition ([2]; at 33.0 µM): 49%
growth inhibition ([2]; at 100.0 µM): 92% (active)
growth inhibition ([3]; at 1.2 µM): 8%
growth inhibition ([3]; at 3.7 µM): 15%
growth inhibition ([3]; at 11.0 µM): 27%
growth inhibition ([3]; at 33.0 µM): 66%
growth inhibition ([3]; at 100.0 µM): 85% (active)
growth inhibition ([4]; at 1.2 µM): 15%
growth inhibition ([4]; at 3.7 µM): 24%
growth inhibition [4, 16]: 47%
growth inhibition ([4]; at 11.0 µM): 53%
growth inhibition ([4]; at 33.0 µM): 89% (active)
growth inhibition [4, 17]: 92% (active)
growth inhibition ([4]; at 50.0 µM): 81.9% (active)
growth inhibition ([4]; at 100.0 µM): 93% (active)
growth inhibition ([5]; at 1.2 µM): -16%
growth inhibition ([5]; at 3.7 µM): -1%
growth inhibition [5, 16]: 51%
growth inhibition ([5]; at 11.0 µM): 11%
growth inhibition ([5]; at 33.0 µM): 59%
growth inhibition [5, 17]: 91% (active)
growth inhibition ([5]; at 50.0 µM): 75.8% (active)
growth inhibition ([5]; at 100.0 µM): 93% (active)
growth inhibition ([6]; at 1.2 µM): -19%
growth inhibition ([6]; at 3.7 µM): -5%
growth inhibition ([6]; at 11.0 µM): 1%
growth inhibition ([6]; at 33.0 µM): 61%
growth inhibition ([6]; at 100.0 µM): 93% (active)
growth inhibition [7, 16]: -26%
growth inhibition [7, 17]: 27%
growth inhibition ([7]; at 50.0 µM): 84.5% (active)
growth inhibition ([8]; at 1.2 µM): -32%
growth inhibition ([8]; at 3.7 µM): -9%
growth inhibition ([8]; at 11.0 µM): -9%
growth inhibition ([8]; at 33.0 µM): 55%
growth inhibition ([8]; at 100.0 µM): 94% (active)
growth inhibition [9, 16]: 35%
growth inhibition [9, 17]: 62%
growth inhibition ([9]; at 50.0 µM): 72.9% (active)
growth inhibition ([10]; at 1.2 µM): 4%
growth inhibition ([10]; at 3.7 µM): 19%
growth inhibition [10, 16]: 19%
growth inhibition ([10]; at 11.0 µM): 55%
growth inhibition ([10]; at 33.0 µM): 88% (active)
growth inhibition [10, 17]: 71% (active)
growth inhibition ([10]; at 50.0 µM): 84.8% (active)
growth inhibition ([10]; at 100.0 µM): 96% (active)
growth inhibition ([11]; at 1.2 µM): -28%
growth inhibition ([11]; at 3.7 µM): -22%
growth inhibition ([11]; at 11.0 µM): 8%
growth inhibition ([11]; at 33.0 µM): 59%
growth inhibition ([11]; at 100.0 µM): 91% (active)
growth inhibition ([12]; at 1.2 µM): -35%
growth inhibition ([12]; at 3.7 µM): -29%
growth inhibition ([12]; at 11.0 µM): -3%
growth inhibition ([12]; at 33.0 µM): 48%
growth inhibition ([12]; at 100.0 µM): 89% (active)
growth inhibition ([13]; at 1.2 µM): -8%
growth inhibition ([13]; at 3.7 µM): -14%
growth inhibition ([13]; at 11.0 µM): -1%
growth inhibition ([13]; at 33.0 µM): 65%
growth inhibition ([13]; at 100.0 µM): 92% (active)
growth inhibition [14, 16]: 39%
growth inhibition [14, 17]: 97% (active)
growth inhibition ([14]; at 50.0 µM): 80% (active)
growth inhibition ([15]; at 1.2 µM): -10%
growth inhibition ([15]; at 3.7 µM): -6%
growth inhibition ([15]; at 11.0 µM): 37%
growth inhibition ([15]; at 33.0 µM): 84% (active)
growth inhibition ([15]; at 100.0 µM): 93% (active)
